Screening results (PubChem BioAssay)
LANA-H2B inh – blocks KSHV LANA binding to histone H2A/H2B; 320,000 compounds, 0.6% hits; cell-free LANA-H2A/H2B peptide, fluorescence polarization; Q9QR71; inhibition, % (test concentration not listed); in the data active = inhibition mostly above about 10%, no sharp cut-off; inactive = mostly below about 6.7%
ABHD5-PLIN5 inh – ABHD5-PLIN5 protein interaction inhibition. 360,000 compounds, 0.78% hits. AID 602281. Q00G26+Q8WTS1. Split G. princeps luciferase complementation, luminescence, 4 h. inhibition, % at 4 µM;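 active = inhibition above the mean inhibition across every tested compound plus 3 SD, cut at about 22% in these data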;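 note: 0% = DMSO only wells and the 100% control is not disclosed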
rCAG binder – r(CAG) repeat RNA binding; TO-PRO-1 dye displacement fluorescence; inhibition, % at 3 µM; 370,000 compounds, 1.3% hits; AID 651821;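 active = inhibition above the plate cutoff, the mean of all test compounds on that plate plus 3 SD, cut at about 35% in these data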;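 note: 0% = DMSO alone and 100% = 100 µM mitoxantrone as full dye displacement; higher means more dye released from RNA so lower well fluorescence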
ALR inh – human ALR oxidase inhibition via reduced H2O2. purified ALR, DTT oxidation, H2O2 HRP-luminol luminescence. 290,000 compounds, 3.8% hits. P55789. inhibition, % (concentration not given with the values). AID 485317;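 active = mean replicate inhibition above about 79%, with every replicate also reaching it, limit read from the data; inconclusive = only one of the two criteria met; inactive = mean below limit and not every replicate reaching it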
Target sequence (P55789 whole entry, looked up): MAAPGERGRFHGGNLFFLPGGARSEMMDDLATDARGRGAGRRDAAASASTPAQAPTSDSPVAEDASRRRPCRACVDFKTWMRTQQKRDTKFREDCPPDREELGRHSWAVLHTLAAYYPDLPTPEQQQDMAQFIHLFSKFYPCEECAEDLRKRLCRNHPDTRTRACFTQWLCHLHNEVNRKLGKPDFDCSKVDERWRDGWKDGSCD
Rtt109 HAT inh – C. albicans Rtt109 histone acetyltransferase inhibition; 330,000 compounds, 0.16% hits; inhibition, % at 34.9 µM; purified Rtt109/Vps75, ThioGlo CoA-SH fluorescence, 4 h; AID 540336; Q5AAJ8;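 active = inhibition of at least 50% in every replicate; inconclusive = best replicate reaches 50% inhibition but some replicates fall short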
PRMT1 FP inh – PRMT1 (human) inhibition, primary screen | inhibition, % at 2.79 µM | AID 652257 | 370,000 compounds, 1.3% hits | recombinant PRMT1, activity-based probe fluorescence polarization;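 active = inhibition above about 21% made by adding two undisclosed values, limit read from the data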
Target sequence (Q99873 whole entry, looked up): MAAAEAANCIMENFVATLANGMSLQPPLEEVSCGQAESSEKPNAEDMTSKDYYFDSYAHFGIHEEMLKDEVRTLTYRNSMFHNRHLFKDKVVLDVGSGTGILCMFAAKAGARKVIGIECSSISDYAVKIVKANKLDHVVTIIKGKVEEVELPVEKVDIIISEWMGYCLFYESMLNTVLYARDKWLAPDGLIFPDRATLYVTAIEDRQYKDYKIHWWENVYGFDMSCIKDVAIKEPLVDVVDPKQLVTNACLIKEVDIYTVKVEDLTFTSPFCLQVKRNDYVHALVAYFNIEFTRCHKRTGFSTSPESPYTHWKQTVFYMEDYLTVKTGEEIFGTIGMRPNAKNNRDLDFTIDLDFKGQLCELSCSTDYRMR
The depositor's hits bear a star; ? = inconclusive; . = not tested or not shown; ! = not confirmed by another sample. This is a sample that favours compounds with a hit; in the whole collection about 5.9% have one here.

SMILES | LANA-H2B inh | ABHD5-PLIN5 inh | rCAG binder | ALR inh | Rtt109 HAT inh | PRMT1 FP inh
CC(Oc1ccc(Br)cc1)c1nc2c3ccccc3nc(=S)n2[nH]1 (stereo not given) | 4 | 2 | 36* | 19 | 2 | 9
CCOC(=O)C1=C(C)NC(=O)CC1c1cc2c(cc1[N+](=O)[O-])OCO2 (stereo not given) | 5 | 1 | 7 | 91* | 3 | 12
CC12CCC(O)CC1=CCC1C2CCC2(C)c3[nH]ncc3CC12 (stereo not given) | . | 7 | 2 | . | -2 | 0
Cc1ccc2nc(-c3cccc(Br)c3)c(Cc3cccc(Cl)c3)n2c1 | . | -7 | 7 | . | . | -3
COC(=O)c1cc2c(c3c4ccccc4n(S(=O)(=O)c4cccc(C)c4)c13)C(=O)N(Cc1ccccc1OC)C2 | . | . | 17 | . | . | 4
COc1ccccc1-n1c(SCC(=O)O)nc2c(sc(=S)n2-c2ccccc2C)c1=O | 3 | 2 | 22 | -5 | -3 | 0
CCOc1ccc(NC(=S)N(CCN2CCOCC2)Cc2ccc3c(c2)CCCN3CC)cc1 | 1 | 1 | -2 | . | 2 | -1
Cc1ccc(NC(=O)Nc2cccs2)nc1 | -4 | -10 | 4 | 98* | -4 | 2
COc1ccccc1C(O)c1ncc(-c2ccccc2C)[nH]1 (stereo not given) | . | 3 | 2 | . | . | 2
C/C(CC(=O)Nc1ccc(N(C)C)cc1)=N\NC(=O)c1cnccn1 | 1 | 8 | 4 | 99* | 1 | 0
CCOC(=O)N1CCN(c2cc(NCCC(=O)O)c3c4c(onc24)-c2ccccc2C3=O)CC1 | 37* | -3 | . | ? | -1 | .
Cc1nnc2sc(SCC(=O)Nc3nccs3)nn2c1=O | -4 | -6 | 0 | 99* | -19 | 9
CCN(CC)c1ccc(NC(=O)c2cc(Cl)ccc2OC)cc1 | 1 | -8 | 4 | 98* | -6 | 9
CCOC(=O)N1CCN(c2ccc(O)cc2)CC1 | 0 | 2 | -2 | 99* | -2 | 8
Cc1cccc(NC(=O)c2nc[nH]c2C(=O)N[C@H](C)CO)c1 | . | 1 | -1 | . | . | 1
O=C(/C=C/c1cccc([N+](=O)[O-])c1)n1cnc2ccccc21 | . | 23* | 3 | . | -3 | 2
CC(=O)c1ccc(N2CCN(CC(=O)N(CC(C)C)c3c(N)n(CC(C)C)c(=O)[nH]c3=O)CC2)cc1 | 1 | -3 | -3 | . | 5 | 1
O=C(/C=C/c1ccccc1[N+](=O)[O-])OCC(=O)N1CCN(c2ccccc2)CC1 | . | 4 | 3 | . | . | -1
C#CCOCCOCCOCCNc1nc(N2CCOCC2)nc(N2CCN(C(=O)CCCCCCCCCCNC(=O)[C@H](CO)n3cc(CCCSC)nn3)CC2)n1 | 3 | 16 | -3 | -38 | 5 | -1
CC1CCC(N(C)C(=O)CN2C(=O)NC(c3ccccc3)(c3ccccc3)C2=O)CC1 (stereo not given) | . | -9 | 1 | . | . | 2
CCN(CC)CCNC(=O)CS(=O)Cc1nc(-c2ccc(Cl)cc2)oc1C (stereo not given) | -3 | 2 | -5 | 99* | -10 | 4
Cn1c(=O)cc2c3c(c(N4CCCCC4)ccc31)C(=O)c1ccccc1-2 | 22* | 6 | -5 | 18 | . | 18
CCOC(=O)Nc1sc2c(c1C#N)CCC(C)C2 (stereo not given) | 0 | -4 | . | 3 | 11 | .
CCCc1c(C(=O)N/N=C(\C)c2ccc(CC(C)C)cc2)nnn1-c1nonc1N | . | -6 | 4 | . | . | -5
CCOc1cc(/C=C2\C(=O)NN(c3ccccc3)C2=O)cc([N+](=O)[O-])c1O | 3 | -1 | 30 | 95* | -5 | 18
SMILES | LANA-H2B inh | ABHD5-PLIN5 inh | rCAG binder | ALR inh | Rtt109 HAT inh | PRMT1 FP inh
CN1OC[C@@H]2CN(Cc3ccc4c(c3)OCO4)[C@H](c3ccc(-n4ccnc4)cc3)C[C@@H]21 | . | . | 3 | . | . | -2
C/C(=N\NC(=O)c1ccccn1)c1ccc(Cl)cc1 | -3 | 3 | -1 | -5 | . | 2
COc1cc(/C=C/C(=O)OCC(=O)Nc2ccc3c(c2)OCCO3)ccc1O | 2 | 3 | 2 | 81* | 1 | 0
COc1cc(OC)c2ccc(=O)oc2c1C(CCN1CCCCC1)c1ccc(N(C)C)cc1 (stereo not given) | 0 | -7 | 4 | 99* | 8 | -3
CCOc1ccc(N=Cc2ccc([N+](=O)[O-])cc2)c(O)c1 | . | -12 | 12 | . | . | 22*
CCOC(=O)c1cccc(NC(=O)CN(C)S(=O)(=O)c2ccc(F)cc2)c1 | . | . | -1 | . | . | -2
Cc1cnc(C(=O)Nc2ccc(C(=O)N3CCCCC3)cc2)cn1 | -2 | 4 | -3 | 100* | -4 | 0
COc1ccc2[nH]cc(CCNC(=O)C3CCCCC3)c2c1 | 12* | -3 | 0 | -7 | 8 | 2
O=C(CNC(=S)NC(=O)c1ccccc1)c1ccccc1 | -5 | -12 | 0 | 79* | -12 | -5
CN(C)c1ccc(C=Nc2ccc(N(C)C)cc2)cc1 | 2 | -19 | 14 | 97* | -2 | 22*
Cc1ccc(-c2ccc(CCC(=O)O)n2NC(=O)c2cccs2)cc1 | 4 | 4 | 7 | 99* | 0 | 0
CCOC(=O)c1cccc(S(=O)(=O)N(CCO)Cc2cc3cc(OC)ccc3[nH]c2=O)c1 | . | 1 | . | . | -9 | .
O=C(CSc1nc2[nH]c(=O)cc(O)c2s1)Nc1cc(Cl)cc(Cl)c1 | -2 | 1 | 28 | 99* | -6 | 10
O=c1[nH]c(-c2ccccc2)cs1 | 0 | 3 | -1 | 50 | 8 | -1
Cn1c(SCC2CCC2)nnc1-c1ccco1 | . | . | -1 | . | . | 0
C=CCN(C)CC#Cc1ccc(F)cc1 | . | . | 1 | . | . | 2
O=C(O)CNS(=O)(=O)Cc1ccccc1 | -5 | -5 | 2 | . | 1 | 4
CC(=O)O[C@H]1CC[C@@]2(C)C(CCC3C2CC[C@]2(C)OC(=O)CCC32)C1 (stereo not given in full) | 2 | -1 | -1 | . | -1 | -1
CCC(=O)C1CCCN(C(=O)CCc2nnc(C3(c4ccc(Cl)cc4)CCC3)o2)C1 (stereo not given) | -1 | -1 | -7 | -1 | 6 | 1
COc1cc(/C=C2\SC(c3ccc(C)cc3)=NC2=O)cc(OC)c1O | 3 | -20 | 17 | 10 | 1 | 17
CC(=O)N(CCC(Cc1ccccc1)c1ccco1)Cc1ccco1 (stereo not given) | 4 | 16 | -1 | 22 | 53* | 2
Cc1cc(C)c2c(=O)[nH]c(SCC(=O)c3ccc(C)c(C)c3)nc2n1 | 1 | 1 | 21 | 98* | 6 | -2
Cc1ccc(-c2nc3c(Cl)cc(C(F)(F)F)cn3c2Cc2ccsc2)cc1 | . | -6 | 55* | . | . | 1
CCOc1cc(CNc2ccc(N3CCN(C(C)=O)CC3)cc2)cc(Br)c1OC | . | -8 | 1 | . | 12 | 4
